# PubChem BioAssay AID449743 (Southern Research Specialized Biocontainment Screening …, 2010)
# Results with a measured potency or affinity are listed apart. Unmarked numbers belong to inactive results. The rule behind the calls is not given here.
# Test: PhoP-promoter GFP reporter inhibition, GFP fluorescence, round 4, purified and synthesized compounds, late-stage follow-up (AID 449743)
# Conditions: Salmonella Typhi PhoP-promoter GFP reporter, 4 h; series mostly up to 150 µM; inhibition: at the top concentration
row,SMILES,inhibition
1,S=C(NCc1ccc(Cl)cc1)Nc1ccncn1,14.1%
2,S=C(NCc1ccc(Cl)cc1)NC1CCOCC1,-4.47%
3,Cc1ccccc1NC(=O)N1CCCN(Cc2ccccc2F)C1,-17.2%
4,O=C(Nc1ccc(Cl)cc1)N1CCCN(Cc2cccc(Br)c2)C1,-6.15%
5,S=C(NCc1ccccc1)NCc1ccc(Cl)cc1,-12.6%
6,O=C(NC1CCCCC1)N1CCCN(Cc2ccccc2F)C1,-9.24%
7,O=C(Nc1ccc(Cl)cc1)N1CCCN(Cc2cccc(F)c2)C1,36.1%
8,CN1CCN(C(=S)NCc2ccc(Cl)cc2)CC1,18.2%
9,S=C(NCc1ccc(Cl)cc1)NC1CCCCC1,21.1%
10,S=C(NCc1ccc(Cl)cc1)Nc1ccccc1I,13.1%
11,O=C(Nc1ccc(Cl)cc1)N1CCN(Cc2ccccc2F)C1,14.8%
12,S=C(NCc1ccc(Cl)cc1)Nc1ccccc1Br,15.5%
13,S=C(NCc1ccc(Cl)cc1)Nc1ccccn1,18.8%
14,N#Cc1ccc(CN2CCCN(C(=O)Nc3ccc(Cl)cc3)C2)cc1,-9.53%
15,S=C(NCc1ccc(Cl)cc1)Nc1ccc(I)cc1,13.2%
16,S=C(NCc1ccc(Cl)cc1)NN1CCOCC1,13.6%
17,FC(F)(F)c1ccccc1NC(=S)NCc1ccc(Cl)cc1,-17.6%
18,S=C(NCc1ccc(Cl)cc1)Nc1cccc(Br)c1,-18.7%
19,FC(F)(F)c1ccc(NC(=S)NCc2ccc(Cl)cc2)cc1,-0.02%
